Among the data in PubChem BioAssay (NCI) are growth values, retold here.

Test systems include SR leukemia; RPMI-8226 leukemia; OVCAR-8 ovarian; OVCAR-5 ovarian; OVCAR-4 ovarian; SK-OV-3 ovarian; IGROV1 ovarian; OVCAR-3 ovarian; HS 578T breast; NCI/ADR-RES ovarian; T-47D breast; BT-549 breast; MDA-MB-435 melanoma; SW-620 colon; HCT-116 colon; HCC-2998 colon; KM12 colon; MCF7 breast.
Holding throughout (assay): NCI-60 one-dose screen, 48 h (100 = growth as untreated, 0 = no growth, -100 = all killed)
Holding throughout (settings): 10 µM unless noted

Compounds without any hit were thinned out: in the full panel of roughly 83,000, 20% have a hit.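 Results are percent growth after 48 hours of single-concentration exposure. 100 means growth as in untreated cells, lower positive values show inhibition; negative values down to -100 show cell death.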 A number with no mark means an inactive call. The source made the active and inactive calls. How the source made its calls: active means growth percent below 10; inactive means the rest.

For the compound `COc1ccc(Nc2ncccc2C(=O)NCc2cn(Cc3cccc(Oc4ccccc4)c3)nn2)c(OC)c1`, the growth in the experiment with SR leukemia is 30.3%; with RPMI-8226 leukemia, 35.5%; with OVCAR-8 ovarian, 43.4%; in the experiment on OVCAR-5 ovarian, 51.1%; with OVCAR-4 ovarian it was 54.9%; in the experiment on SK-OV-3 ovarian it was 21.6%. The growth in the experiment with IGROV1 ovarian was 48%; with OVCAR-3 ovarian, -57.8% (active); in the experiment with HS 578T breast it was 15.3%; in the experiment on NCI/ADR-RES ovarian, -10% (active); in the experiment with T-47D breast, 51.6%; in the experiment with BT-549 breast it was 43%. In addition, the growth with MDA-MB-435 melanoma was -24.2% (active); in the experiment on SW-620 colon, 26.4%; in the experiment on HCT-116 colon it was 15%; in the experiment on HCC-2998 colon it was -14.4% (active); with KM12 colon it was 17.9%.
For the compound `Cn1c(=O)cc(NC(=O)CN2CCN(c3cc4c(cc3F)c(=O)c(C(=O)O)cn4C3CC3)CC2)[nH]c1=O`, the growth in the experiment on SR leukemia was 103%; in the experiment with RPMI-8226 leukemia, 97.3%; in the experiment with OVCAR-8 ovarian it was 98%; in the experiment on OVCAR-5 ovarian it was 95.9%; with OVCAR-4 ovarian it was 96.9%; with SK-OV-3 ovarian, 112%. Moreover, the growth with IGROV1 ovarian was 101%; in the experiment with OVCAR-3 ovarian it was 99.5%; with HS 578T breast it was 103%; with NCI/ADR-RES ovarian it was 98.1%; with T-47D breast, 107%; in the experiment with BT-549 breast, 105%. For the same compound, the growth was 101% in the experiment on MDA-MB-435 melanoma; 99.3% in the experiment on SW-620 colon; 103% with HCT-116 colon; 100% in the experiment with HCC-2998 colon; 101% with KM12 colon.
Regarding `S=c1[nH]nc(-c2cc3ccc2CCc2ccc(cc2)CC3)n1-c1ccccc1`, the growth was 96.6% in the experiment on SR leukemia; 94.5% in the experiment on RPMI-8226 leukemia; 102% in the experiment with OVCAR-8 ovarian; 103% in the experiment on OVCAR-5 ovarian; 83.1% in the experiment on OVCAR-4 ovarian; 111% in the experiment with SK-OV-3 ovarian. For the same compound, the growth was 100% in the experiment with IGROV1 ovarian; 104% with OVCAR-3 ovarian; 116% in the experiment on HS 578T breast; 99.8% in the experiment with NCI/ADR-RES ovarian; 89.1% in the experiment on T-47D breast; 108% in the experiment on BT-549 breast. The growth in the experiment on MDA-MB-435 melanoma was 93.3%; with SW-620 colon it was 97.5%; with MCF7 breast, 85.3%; with HCC-2998 colon, 113%; in the experiment on KM12 colon, 98.2%.
Regarding `COc1ccc(C(=O)c2cc(OC)c(OC)c(OC)c2OC)cc1O`, the growth in the experiment on SR leukemia is 26.4%; in the experiment on RPMI-8226 leukemia, 44.7%; with OVCAR-8 ovarian, 61.3%; with OVCAR-5 ovarian, 92.8%; with OVCAR-4 ovarian, 83.9%; in the experiment on SK-OV-3 ovarian it was 20.1%. Also, the growth with IGROV1 ovarian was 57.4%; in the experiment with OVCAR-3 ovarian it was -21.8% (active); in the experiment with HS 578T breast, 16.3%; with NCI/ADR-RES ovarian, -8.84% (active); in the experiment with T-47D breast, 44.8%; with BT-549 breast, 39.8%. The growth in the experiment on MDA-MB-435 melanoma was -24% (active); in the experiment with SW-620 colon it was 20.5%; in the experiment on MCF7 breast, 17.5%; in the experiment with HCC-2998 colon, 58.6%; in the experiment with KM12 colon it was 20.8%.
As for `COc1ccc(-c2nc(SCCC(C)C)nc(Nc3ccc(F)c(Cl)c3)c2C#N)cc1`, the growth in the experiment on SR leukemia is 57.3%; with RPMI-8226 leukemia, 95.5%; with OVCAR-8 ovarian, 65.8%; in the experiment with OVCAR-5 ovarian, 102%; in the experiment on OVCAR-4 ovarian, -43.1% (active); in the experiment on SK-OV-3 ovarian, 96%. The growth with IGROV1 ovarian was 60.3%; with OVCAR-3 ovarian, 57.3%; in the experiment with HS 578T breast it was 65%; in the experiment with NCI/ADR-RES ovarian, 81.4%; in the experiment on T-47D breast, 72.4%; with BT-549 breast, 97.1%. The growth with MDA-MB-435 melanoma is 79.1%; in the experiment with SW-620 colon, 54.8%; with MCF7 breast, 69.1%; with HCC-2998 colon, 102%; in the experiment on KM12 colon, 102%.
As for `COC(=O)[C@]12CC[C@@H](C)[C@H](C)[C@@H]1C1=CC[C@@H]3[C@@]4(C)C(C=O)=C[C@@](C)(COC(=O)c5ccco5)[C@@H]4[C@H](O)C[C@@]3(C)[C@]1(C)CC2`, the growth in the experiment on SR leukemia was 0.404% (active); with RPMI-8226 leukemia, -26.8% (active); with OVCAR-8 ovarian, -3.22% (active); in the experiment with OVCAR-5 ovarian it was -20.9% (active); in the experiment with OVCAR-4 ovarian, -0.264% (active); in the experiment with SK-OV-3 ovarian, 18.7%. The growth in the experiment with IGROV1 ovarian was 5.24% (active); in the experiment with OVCAR-3 ovarian, -75.5% (active); in the experiment on HS 578T breast it was -9.48% (active); in the experiment with NCI/ADR-RES ovarian, 0.299% (active); in the experiment with T-47D breast it was 13.4%; in the experiment with BT-549 breast it was -3.09% (active). Further, the growth was -57.4% (active) in the experiment on MDA-MB-435 melanoma; -55.7% (active) in the experiment with SW-620 colon; -19.2% (active) in the experiment on MCF7 breast; -84.8% (active) in the experiment on HCC-2998 colon; -56.8% (active) with KM12 colon.
In the case of `COc1ccc(-c2nc3sc(-c4cc(OC)c(OC)c(OC)c4)nn3c2/C=C2/C(=O)Nc3ccc(F)cc32)cc1`, the growth in the experiment on SR leukemia was 18.6%; in the experiment on RPMI-8226 leukemia it was 13.3%; in the experiment with OVCAR-8 ovarian, 21.9%; in the experiment with OVCAR-5 ovarian, 3.01% (active); in the experiment with OVCAR-4 ovarian, -32.4% (active); in the experiment with SK-OV-3 ovarian, 6.67% (active). Moreover, the growth in the experiment on IGROV1 ovarian was -39.3% (active); in the experiment with OVCAR-3 ovarian, -60.9% (active); in the experiment with HS 578T breast, 30.3%; in the experiment on NCI/ADR-RES ovarian it was 37.6%; in the experiment on T-47D breast, -24.9% (active); with BT-549 breast, 41.5%. The growth is -28.6% (active) with MDA-MB-435 melanoma; 0.989% (active) in the experiment on SW-620 colon; 29.7% in the experiment with HCT-116 colon; -55% (active) in the experiment on HCC-2998 colon; 13.7% with KM12 colon.
As to `Cc1ccc(S(=O)(=O)Nc2c(Br)cc(Br)cc2C(N)=O)cc1`, the growth in the experiment with SR leukemia is 111%; in the experiment on RPMI-8226 leukemia, 95.2%; with OVCAR-8 ovarian it was 105%; in the experiment on OVCAR-5 ovarian, 99.1%; with OVCAR-4 ovarian it was 114%; in the experiment on SK-OV-3 ovarian, 106%. The growth with IGROV1 ovarian was 104%; in the experiment on OVCAR-3 ovarian it was 112%; in the experiment on HS 578T breast, 106%; in the experiment on NCI/ADR-RES ovarian, 99.4%; with T-47D breast it was 101%; in the experiment on BT-549 breast, 95.6%. For the same compound, the growth was 108% in the experiment with MDA-MB-435 melanoma; 102% in the experiment on SW-620 colon; 94.2% with HCT-116 colon; 106% in the experiment on HCC-2998 colon; 111% in the experiment on KM12 colon.
